Compound activity as filed in PubChem.
Pf growth 48h: inhibits P. falciparum growth in the first generation, 48 h | P. falciparum luciferase growth in erythrocytes, 48 h | Potency, µM (highest dose often 28.7 µM), for the others: top-dose activity change, negative = inhibition, actives largely listed as inhibitors | 310,000 compounds, 5.9% hits | AID 504832; note: % is set by controls: 0 for no effect and ±100 for the full control effect
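Luminescence readout; reporter = integrated firefly luciferase in P. falciparum. RBC culture at 2% hematocrit, 0.1% parasitemia final, 37 C/5% CO2; decreased signal taken as growth inhibition.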
Sm TGR inh: blocks Schistosoma mansoni thioredoxin glutathione reductase; Q962Y6; Potency, µM (top dose mostly 114 µM), without a hit: top-dose activity change, negative = inhibition, most hits filed as inhibitors; purified TGR, DTNB reduction, TNB absorbance 405 nm; 360,000 compounds, 3% hits; note: % is set by controls: 0 for no effect and ±100 for the full control effect; nearly all actives have a fitted effect of over 60% in size
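TGR 20 nM + NADPH 100 uM (dispensed conc.), cpd preinc 15 min RT; start with NADPH (500 uM addition) then DTNB (15 mM addition). Kinetic TNB absorbance, 405 nm filter. Four-parameter Hill fit across titration.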
Pf growth 96h: P. falciparum growth inhibition at 96 hour, primary screen for plastid delayed-death inhibitors | AID 504834 | 320,000 compounds, 6.9% hits | Potency, µM (doses to about 28.7 µM), for inactives: top-dose activity change, negative = inhibition, hits mostly inhibitors | P. falciparum luciferase reporter growth, 96 h; note: % is set by controls: 0 for no effect and ±100 for the full control effect
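96 h incubation, 37 C, 5% CO2, of luciferase-reporter P. falciparum-infected RBCs (2% hematocrit, 0.05% parasitemia final) with test compounds; endpoint luminescence.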
AmpC detergent: AmpC beta-lactamase inhibition with detergent present. 370,000 compounds, 0.041% hits. P00811. Potency, µM (highest dose often 114 µM), for the others: top-dose activity change, negative = inhibition, hits mostly inhibitors. AmpC hydrolysis of nitrocefin, absorbance 480 nm, 0.01% Triton. AID 485294;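 note: 0% = no-compound wells and -100% = no-enzyme wells; nearly all actives have a fitted effect of over 25% in size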
Target sequence (P00811 whole entry, looked up): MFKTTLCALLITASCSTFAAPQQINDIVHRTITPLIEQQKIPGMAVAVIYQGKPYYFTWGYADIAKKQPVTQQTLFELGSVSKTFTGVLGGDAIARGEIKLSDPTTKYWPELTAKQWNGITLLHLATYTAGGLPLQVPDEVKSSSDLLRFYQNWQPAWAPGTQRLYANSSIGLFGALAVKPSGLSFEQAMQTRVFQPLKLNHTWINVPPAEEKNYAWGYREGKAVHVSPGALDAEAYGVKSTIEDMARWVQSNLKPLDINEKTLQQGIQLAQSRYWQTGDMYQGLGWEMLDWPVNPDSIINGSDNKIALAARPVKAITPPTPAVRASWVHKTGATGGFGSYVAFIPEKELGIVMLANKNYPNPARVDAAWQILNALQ
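20 mM phosphate pH 7.0 + 0.01% (detergent screen) or 0.0001% Triton X-100; 5.3 nM AmpC reagent; cpd preinc 15 min RT; nitrocefin (800 uM stock) to start; A480 q20 s × 4 min; Activity was normalised to no-enzyme and no-compound control wells.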
SARS PLpro yeast: SARS-CoV PLP inhibition in yeast; S. cerevisiae expressing SARS-CoV PLpro, growth rescue; Potency, µM (top dose mostly 32.9 µM), inactives show top-dose activity, positive = growth rescue, usual class: activators; 330,000 compounds, 0.19% hits; calls by dose curve; note: 0% is about no effect; nearly all actives have a fitted effect of over 55% in size
AmpC no deterg: blocks E. coli AmpC beta-lactamase in detergent-free assay | P00811 | AmpC nitrocefin hydrolysis, absorbance 480 nm, 0.0001% Triton | Potency, µM (top dose mostly 57.1 µM), without a hit: at the highest dose activity change, negative = inhibition, usual class: inhibitors | 330,000 compounds, 0.52% hits | AID 485341;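 note: plate controls were no compound for no effect and no enzyme for full effect; nearly all actives have a fitted effect of over 20% in size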
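20 mM phosphate pH 7.0 + 0.01% (detergent screen) or 0.0001% Triton X-100; 5.3 nM AmpC reagent; cpd preinc 15 min RT; nitrocefin (800 uM stock) to start; A480 q20 s × 4 min; Activity was normalised to no-enzyme and no-compound control wells.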
An asterisk follows results filed as active. This is a sample that favours compounds with a hit; in the whole collection about 12% have one here. Unless noted, calls come from the whole dose curve; as a rule, active = well fitted curve in the direction sought with a large enough effect; inconclusive = small, poorly fitted or top-dose-only effect, or another doubt; inactive = no such curve, though single readings can be large; an effect the other way counts as inactive or inconclusive. Potency is the fitted concentration of half-maximal effect.

How did O=C(Cn1c(=O)c2c(ncn2C2CCCC2)n(Cc2ccccc2)c1=O)N1CCc2ccccc21 do in these assays?
Pf growth 48h: 5.9µM*; Sm TGR inh: -13%; Pf growth 96h: 37%; AmpC detergent: inconclusive; SARS PLpro yeast: -2%; AmpC no deterg: 5%

How did Cc1cccc(N2C(=O)C(CC(=O)Nc3ccc(Cl)cc3)N(Cc3ccco3)C2=O)c1 (centres undefined) do in these assays?
Sm TGR inh: inconclusive; AmpC detergent: 12%

Results for O=c1c(-c2ccc(Cl)cc2)coc2c(CN3CCOCC3)c(O)ccc12 ?
Pf growth 48h: 8.3µM*; Sm TGR inh: 0%; Pf growth 96h: 10µM*; AmpC detergent: -16%; SARS PLpro yeast: -2%; AmpC no deterg: -17%

How did CCCCNC(=S)Nc1cc([N+](=O)[O-])ccc1C do in these assays?
Pf growth 48h: inconclusive; Sm TGR inh: inconclusive; Pf growth 96h: inconclusive; AmpC detergent: -19%; SARS PLpro yeast: -6%; AmpC no deterg: -10%

Results for CC(=O)c1cccc(S(=O)(=O)N2CCCC(c3nc(-c4ccc(C)o4)no3)C2)c1 (centres undefined) ?
Pf growth 48h: inconclusive; Sm TGR inh: 50µM*; AmpC detergent: -19%; SARS PLpro yeast: 2%; AmpC no deterg: 24%

What do the screens show for `COCCNC(=O)c1sc2nc3n(c(=O)c2c1C)CCC3`?
Sm TGR inh: 6%; AmpC detergent: 18%

How did CC(=O)OCC(OC(C)=O)C(OC(C)=O)C(OC(C)=O)C(=O)Nc1cccc(C)c1 (centres undefined) do in these assays?
Pf growth 48h: 13%; Sm TGR inh: -2%; Pf growth 96h: 124%; AmpC detergent: -1%; SARS PLpro yeast: 5%; AmpC no deterg: -1%

How did CCC(=O)Nc1cccc(-c2nnc(-c3cccc(NC(=O)CC)c3)o2)c1 do in these assays?
Pf growth 48h: 5.2µM*; Sm TGR inh: 0%; Pf growth 96h: 1.2µM*; AmpC detergent: 1%; SARS PLpro yeast: 0%; AmpC no deterg: 25%

What do the screens show for `NC(=O)CN1CCOCCOCCN(CC(N)=O)CCOCCOCC1`?
Pf growth 48h: -11%; Sm TGR inh: 0%; Pf growth 96h: inconclusive; AmpC detergent: 0%; SARS PLpro yeast: -2%; AmpC no deterg: -14%

Results for CN(C)c1nc(N(C)C)nc(N2CC(=O)N(c3ccccc3)C2=N)n1 ?
Pf growth 48h: 2.9µM*; Sm TGR inh: -2%; Pf growth 96h: 126%; AmpC detergent: -3%; SARS PLpro yeast: 2%; AmpC no deterg: -16%

Results for COc1ccc2c(c1)c1c(c(=O)n(Cc3ccccc3)c(=O)n1CC(=O)Nc1ccccc1OC)n2C ?
Sm TGR inh: 1%; AmpC detergent: 1%

How did Cc1cc(C)n(-c2nc(C)c(C)c(=O)n2CC(=O)Nc2ccc(Cl)c(Cl)c2)n1 do in these assays?
Sm TGR inh: 5%; AmpC detergent: 4%

What do the screens show for `COc1cccc(OC)c1C1=NCC(=O)Nc2c1oc1ccc(Br)cc21`?
Pf growth 48h: inconclusive; Sm TGR inh: -11%; Pf growth 96h: 1.9µM*; AmpC detergent: inconclusive; SARS PLpro yeast: 19%; AmpC no deterg: -19%

What do the screens show for `Cn1c(SCC(=O)N2CCCC2)nnc1-c1ccc(S(=O)(=O)N2CCCC2)cc1`?
Pf growth 48h: -6%; Sm TGR inh: 8%; Pf growth 96h: 1%; AmpC detergent: 1%; SARS PLpro yeast: 1%; AmpC no deterg: -8%

What do the screens show for `CC1CN(C(=O)COC(=O)c2ccc3ncsc3c2)CC(C)O1` (centres undefined)?
SARS PLpro yeast: 0%; AmpC no deterg: -8%

What do the screens show for `COc1ccccc1N1CCN(/N=C/c2ccc([N+](=O)[O-])cc2)CC1`?
Pf growth 48h: 34%; Sm TGR inh: 13%; Pf growth 96h: 10µM*; AmpC detergent: -3%; SARS PLpro yeast: 18%; AmpC no deterg: -6%

How did Cc1ccc(NC(=O)CSCC(=O)N(C)CC(=O)Nc2cccc(F)c2)cc1 do in these assays?
Pf growth 48h: 21%; Sm TGR inh: -7%; Pf growth 96h: 5%; AmpC detergent: inconclusive; SARS PLpro yeast: 2%; AmpC no deterg: 17%

Results for O=C(NCc1nnc(SCC(=O)N2CCN(c3ccccc3)CC2)o1)c1c(F)cccc1Cl ?
Pf growth 48h: -16%; Sm TGR inh: -7%; Pf growth 96h: 10µM*; AmpC detergent: inconclusive; SARS PLpro yeast: -2%; AmpC no deterg: -1%

Results for O=C(COc1ccc(Br)cc1)Nc1ccc(C(=O)OC2CCCCC2)cc1 ?
Sm TGR inh: 6%; AmpC detergent: 10%

Results for COc1ccc(OC)c(NC(=O)COc2ccc3c(c2)CCC3)c1 ?
Pf growth 48h: 13µM*; Sm TGR inh: -5%; Pf growth 96h: inconclusive; AmpC detergent: -4%; SARS PLpro yeast: -1%; AmpC no deterg: -26%

What do the screens show for `O=C(NC1CCN(C(=S)NCc2ccco2)CC1)NC12CC3CC(CC(C3)C1)C2`?
Pf growth 48h: inconclusive; Sm TGR inh: -4%; Pf growth 96h: inconclusive; AmpC detergent: -2%; SARS PLpro yeast: -4%; AmpC no deterg: -34%

What do the screens show for `CC(C)Cc1nc2c(nnn2Cc2ccccc2F)c(=O)[nH]1`?
Pf growth 48h: inconclusive; Sm TGR inh: 12%; Pf growth 96h: 9.3µM*; AmpC detergent: 4%; SARS PLpro yeast: -1%; AmpC no deterg: -22%

What do the screens show for `ON=C1c2cc(OCCN3CCCCC3)ccc2-c2ccc(OCCN3CCCCC3)cc21`?
Pf growth 48h: 1.7µM*; Sm TGR inh: -21%; Pf growth 96h: 1.5µM*; AmpC detergent: -2%; SARS PLpro yeast: -5%; AmpC no deterg: -4%
